The supplement of paper PMC10981050
Values joined by “and” are separate entries in the source; they are usually repeats but may differ in a detail not shown here. Identical values can stand only once.

Assays:
Experiment in all cases: cell viability relative to vehicle control; higher = less cytotoxic
Settings in all cases: 10 µM
K562 = tested on: K562
Method in brief: (§1)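 Four leukaemia lines, as CRISPR-edited mutant clones and isogenic wild-type clones, were tested against Selleck bioactive, kinase and epigenetic probe libraries after removal of identity-inconsistent compounds. Cells were exposed to a single 10 µM dose for 48 h, and CellTiter-Glo luminescence was then read. Viability was calculated relative to the on-plate vehicle control.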

MARIMO = tested on: MARIMO
Method in brief: as §1

MOLM14 = tested on: MOLM14
Method in brief: as §1

OCI-AML2 = tested on: OCI-AML2
Method in brief: as §1

SMILES	cell viability (K562; SRSF2 genotype: SRSF2 P95H/wt)	cell viability (K562; SRSF2 genotype: SRSF2 wt/wt)	cell viability (MARIMO; SRSF2 genotype: SRSF2 P95H/wt)	cell viability (MARIMO; SRSF2 genotype: SRSF2 wt/wt)	cell viability (MOLM14; SRSF2 genotype: SRSF2 P95H/wt)	cell viability (MOLM14; SRSF2 genotype: SRSF2 wt/wt)	cell viability (OCI-AML2; SRSF2 genotype: P95H/wt)	cell viability (OCI-AML2; SRSF2 genotype: wt/wt)
C[C@H](Cc1cc2c(c(C(N)=O)c1)N(CCCO)CC2)NCCOc1ccccc1OCC(F)(F)F [Silodosin]	81.7% and 88.2%	87.5%	86.2%	85.6%	87.2%	89.5%	74.7%	80%
Fc1cc(-c2cccc3ncc(-c4cnn(C5CCNCC5)c4)nc23)cc(F)c1CN1CCOCC1	3.45% and 6.22%	7.58%	31.9%	5.4%	0.59%	0.69%	0.94%	2.89%
C[C@H]1C[C@H]2[C@@H]3C[C@H](F)C4=CC(=O)C=C[C@]4(C)[C@@]3(F)[C@@H](O)C[C@]2(C)[C@@]1(O)C(=O)CO [Diflorasone]	101% and 99.2%	105%	109%	113%	92.1%	98.9%	92.7%	120%
CC(=O)c1cc(O)ccc1O [2',5'-Dihydroxyacetophenone]	90.6% and 97.4%	97.7%	94.6%	87.5%	103%	97.6%	94.7%	101%
C=C1C[C@@]23CC[C@H]4[C@@](C)(CCC[C@@]4(C)C(=O)O[C@@H]4O[C@H](CO)[C@@H](O)[C@H](O)[C@H]4O)[C@@H]2CC[C@]1(O[C@@H]1O[C@H](CO)[C@@H](O)[C@H](O)[C@H]1O[C@@H]1O[C@H](CO)[C@@H](O)[C@H](O)[C@H]1O)C3 [Stevioside]	113% and 107%	113%	111%	97.4%	112%	112%	108%	106%
Cc1cc(Nc2cc(CN3CCOCC3)c3nc(C)c(Cc4ccc(Cl)cc4F)n3n2)n[nH]1	88.8% and 88%	84%	73.1%	110%	19.7%	16.5%	34.7%	53%
CN1CCN(C2CCN(C(=O)Nc3cc(Oc4ccc(NC(=O)C5(C(=O)Nc6ccc(F)cc6)CC5)c(F)c4)ccn3)CC2)CC1 [Golvatinib (E7050)]	5.46% and 7.13%	10.1%	61.6%	58.9%	4.27%	8.67%	7.56%	18.6%
CC(C)CCNC(=O)[C@H](CC(C)C)NC(=O)[C@H]1O[C@@H]1C(=O)O [Loxistatin Acid (E-64C)]	107% and 106%	100%	102%	104%	101%	104%	106%	105%
COc1ccccc1OCCN [Carvedilol EP IMpurity E]	112% and 110%	113%	98%	102%	103%	107%	119%	117%
CCOC(=O)/C=C/c1ccc(O)c(OC)c1 [Ethyl ferulate]	98% and 104%	104%	92%	107%	98%	101%	112%	108%
Cc1nnc(SCC2=C(C(=O)O)N3C(=O)[C@@H](NC(=O)Cn4cc(Cl)c(=O)c(Cl)c4)[C@H]3SC2)s1 [Cefazedone]	102% and 107%	108%	106%	111%	106%	106%	121%	102%
Cc1cccc2c3c(ccc12)C1=C(C(=O)C3=O)[C@@H](C)CO1 [Dihydrotanshinone I]	3.54% and 3.11%	2.64%	7.76%	7.12%	0.56%	0.4%	0.43%	2.86%
CCC(=O)NCC[C@@H]1CCc2ccc3c(c21)CCO3 [Ramelteon]	105% and 104%	97.6%	91.7%	101%	107%	98.8%	93.7%	99.4%
COC(=O)c1ccco1 [Methyl furan-2-carboxylate]	108% and 99.5%	113%	101%	99.5%	107%	110%	111%	115%
COc1ccc(COc2cc3oc(=O)c4cc(C(C)O)ccc4c3cc2OC)cc1 (stereo unspecified) [Palomid 529]	101% and 111%	104%	105%	103%	102%	101%	106%	97.2%
CCC(C)(Oc1ccc(C2(c3ccc(OC(C)(CC)C(=O)O)cc3)CCCCC2)cc1)C(=O)O (stereo unspecified) [Clinofibrate]	95.4% and 93.2%	93.7%	92.4%	102%	93.8%	96.6%	90.4%	102%
N#C[C@@H]1CCCN1C(=O)CNC12CC3CC(CC(O)(C3)C1)C2 [Vildagliptin (LAF-237)]	87.8% and 87.2%	84.8%	81.8%	88.6%	83.9%	89%	88.8%	87.7%
